Results on 40 compounds are retold here after PubChem BioAssay (NCI).

Values joined by “and” are separate entries in the source; they are usually repeats but may differ in a detail not shown here. Identical values can stand only once. This is part of a sample that, as a whole, favours compounds with a hit. Of some 83,000 tested, about 20% had one in any assay.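 Growth was measured after 48 h exposure to one concentration of compound in 96-well plates. Values under 10 count as active.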 Values without a mark were called inactive. Active and inactive are the calls of the source.

The subject of the assay is MDA-MB-468 breast. Description: NCI-60 one-dose screen, 48 h (100 = growth as untreated, 0 = no growth, -100 = all killed). The settings on record: 10 µM unless noted.

For `N#Cc1nc(-c2ccc(Cl)cc2)oc1S(=O)(=O)N1CCN(c2ccc(F)cc2)CC1`, the growth was 105%.
Next, `COc1cc(CN(c2ccc(C)cc2)C2OC(=O)c3ccccc32)cc(OC)c1OC` (stereo not given): 25%; `O=S(=O)(Nc1ccc(Cl)cc1)c1ccc(-c2cnc(C3CC3)o2)cc1`: -27.7% (active).
For `COc1ccc(C2=C(c3cn(C)c4ccccc34)C(=O)OC2)cc1OC` the value was 1.23% (active).
For `N=C(N)c1ccc(-c2ccc(-c3ccc(Cl)cc3)o2)nc1`, the growth was -88.7% (active).
In the case of `C#CCOc1cccc(-c2ncnc3cc(NC(=O)CCl)ccc23)c1`, the growth was -57.3% (active).
Next, `O=Nc1ccc(O)c2ccccc12`: 11.7%; `Cc1ccc(-c2onc3c(=O)[nH]nc(-c4ccccc4)c23)cc1`: 29.5%; `O=C(NNc1nc2cc(F)ccc2n2c(CN3CCC(O)C3)ccc12)c1cnccn1` (stereo not given): -17.3% (active).
Turning to `Cc1nc2sc(C(=O)Nc3cccc(Cl)c3C)c(N)c2cc1C(C)O` (stereo not given), the growth is 25.4%.
For `CCCCCCCCCCC1CO1` (stereo not given) the value was 94.1%.
Next, `Cn1cnc([N+](=O)[O-])c1S(=O)(=O)Oc1ccccc1`: 77.4%; `N#Cc1c(N)nn(C(=O)c2ccc(NC(=O)c3ccccn3)cc2)c1-c1ccc(Cl)cc1`: -29.3% (active); `O=C1Nc2ccccc2/C1=C/c1cccn1CCCCCCn1c2ccccc2c(=O)c2ccccc21`: 8.47% (active).
Next, `Cc1ccc(S(=O)(=O)Nc2ccc3cc([N+](=O)[O-])ccc3c2[N+](=O)[O-])cc1`: 54% and 88.5%; `COC(=O)c1ccc2c(c1)nc(-c1cc3ccccc3[nH]c1=O)n2-c1cc(C(C)(C)C)[nH]n1`: 101%; `CCOC(=O)/C=C/c1ccc([N+](=O)[O-])o1`: 53.6%.
On to `CCc1ccc2c(c1)N(CCO)C1=C(C(=O)OC1)C2c1cccc(Cl)c1` (stereo not given), for which the growth was 20.1%.
Next, `O=C1c2ccc3c4c(ccc(c24)C(=O)N1CCCNCc1ccccc1Cl)C(=O)N(CCCNCc1ccccc1Cl)C3=O`: -89% (active).
For `COC(=O)c1c2c(c(C)[n+]([O-])c1C)C(=O)C(NCc1ccc(F)c(F)c1)=CC2=O` the value was -26.1% (active); for `O=C(N/N=C/c1ccccc1O)c1ccccc1O`, 17%.
Next, `C=C1CCC2C3(C)COC(C)(C)OC3CCC2(C)C1C/C=C1/C(=O)OCC1OC(C)=O` (stereo not given): 7.86% (active); `NC(=O)OCCO`: 113%; `CCN(C)CCCOc1ccc(/C(=C(\C)Cc2cccc(OC)c2)c2ccc(OC(C)=O)cc2)cc1`: 101%.
As for `CC(=O)n1nc(C(=O)OC(C)(C)c2ccccc2)c2ccccc21`, the growth was 93.3%.
Next, `CN(C)c1ccc(-c2ccc(-c3ccc(C(=N)N)cc3)s2)cc1`: -69.7% (active); `COc1ccc2cc(-c3ccc(NC(C)=O)c(=O)o3)ccc2c1`: 106%; `COc1ccc2c(c1)c(-c1nnc(N)nc1-c1cn(C)c3ccccc13)cn2C`: 78.8%.
In the case of `O=C(Cn1cccc(Nc2ccccc2)c1=O)Nc1ccccc1`, the growth is 95.1%.
For `CCNC(=O)N1CCc2cc(OC)c(OCCc3ccc(OC)cc3)cc2C1c1ccc(Cl)cc1C` (stereo not given) the value was -1.44% (active); for `COc1ccc(/C=C2\CN(Cc3cn(CCCNc4ccnc5cc(Cl)ccc45)nn3)C/C(=C\c3ccc(OC)c(OC)c3)C2=O)cc1OC`, -11.1% (active).
Next, `Cc1ccc(Cc2cnc(NC(=O)/C(C#N)=C/c3ccc(-c4ccc(Cl)cc4)o3)s2)cc1`: 83.1%.
For `Nc1ccc(-c2nnc(SCc3ccc(O)c4ncccc34)n2-c2ccccc2)cc1` the value was 9.01% (active); for `O=C1/C(=C/c2ccc(Cl)cc2)SC(=S)N1CCc1ccc(O)cc1`, 73.1%; for `Nc1cccc(C(=O)Nc2ccc3c(O)c(N=Nc4ccc(N=Nc5ccc(S(=O)(=O)O)cc5)cc4)c(S(=O)(=O)O)cc3c2)c1`, 113%.
For `CCN1CCN(C(=O)[C@]23CCC(C)(C)C[C@@H]2C2=CC[C@@H]4[C@@]5(C)CCC(=O)C(C)(C)[C@@H]5CC[C@@]4(C)[C@]2(C)CC3)CC1`, the growth was 30.5%.
For `N#CC1=C(N)Oc2nc[nH]c(=O)c2C1c1cccs1` (stereo not given) the value was 99.3%; for `Cn1c(=O)c2c(nc(Br)n2CCC(=O)Nc2ccc(F)cc2)n(C)c1=O`, 113%.
Next, `COC(=O)c1ccc(C2Nc3ccc(S(=O)(=O)Nc4ccc(C)c(C)c4)cc3C3OCCC23)cc1` (stereo not given): 54.7%; `COc1ccc(O)c(-c2cc(-c3ccc(Cl)cc3)c(C#N)c(=O)[nH]2)c1`: 78.8%.
